What all share (settings): mRNA level, 48 h; actives raise or lower the signal
Read-out in test [1]: Interleukin 6 Receptor (IL6R), IL6R (gene 3570)
Put plainly: LTEA_HepaRG_IL6R: Life Technologies and Expression Analysis (LTEA) Assay for Interleukin 6 Receptor (IL6R) using HepaRG (AID 2283510).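 On AC50: TaqMan qRT-PCR signal normalized to ACTB GAPDH and POLR2A housekeeping genes.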 Summed up: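 Concentration-response in human liver HepaRG cells: eight concentrations from 100 uM downward by half-logs, 48 h exposure, 0.5% DMSO vehicle. IL6R mRNA change measured by qRT-PCR and fitted in both directions relative to vehicle.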

Read-out in test [2]: Potassium channel subfamily K member 1 (KCNK1), KCNK1 (gene 3775)
Put plainly: LTEA_HepaRG_KCNK1: Life Technologies and Expression Analysis (LTEA) Assay for Potassium channel subfamily K member 1 (KCNK1) using HepaRG (AID 2283511). Summed up: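 Differentiated human HepaRG cells in serum-free induction medium were exposed in duplicate for 48 h to 8 half-log concentrations up to 100 uM in 0.5% DMSO. KCNK1 mRNA was measured by TaqMan qRT-PCR, normalized to ACTB, GAPDH and POLR2A, and fitted bidirectionally versus DMSO.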

Read-out in test [3]: Keratin 19 (KRT19), KRT19 (gene 3880)
The experiment in a line: LTEA_HepaRG_KRT19: Life Technologies and Expression Analysis (LTEA) Assay for Keratin 19 (KRT19) using HepaRG (AID 2283512). Summed up:
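Differentiated HepaRG cells in serum-free induction medium, exposed 48 h in duplicate to 8 half-log concentrations up to 100 uM in 0.5% DMSO. KRT19 mRNA by qRT-PCR, normalized to ACTB, GAPDH, POLR2A; bidirectional fit vs DMSO.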

Read-out in test [4]: JUN Transcription Factor, JUN (gene 3725)
The experiment in a line: LTEA_HepaRG_JUN: Life Technologies and Expression Analysis (LTEA) Assay for JUN Transcription Factor using HepaRG (AID 2283513). Summed up: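 Human HepaRG liver cells receive test chemicals in 0.5% DMSO for 48 h across an eight-point range topping at 100 uM. Expression changes in JUN are scored in both directions against the DMSO vehicle.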

Read-out in test [5]: Lipase C (LIPC), LIPC (gene 3990)
Put plainly: LTEA_HepaRG_LIPC: Life Technologies and Expression Analysis (LTEA) Assay for Lipase C (LIPC) using HepaRG (AID 2283514). The gist of the method: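 Differentiated human HepaRG cells in serum-free induction medium were exposed in duplicate for 48 h to eight concentrations (top 100 uM, half-log steps, 0.5% DMSO). LIPC mRNA was quantified by TaqMan qRT-PCR, normalized to ACTB, GAPDH and POLR2A, with bidirectional fitting versus DMSO.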

Read-out in test [6]: Lipoprotein lipase (LPL), LPL (gene 4023)
The experiment in a line: LTEA_HepaRG_LPL: Life Technologies and Expression Analysis (LTEA) Assay for Lipoprotein lipase (LPL) using HepaRG (AID 2283515). The gist of the method: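 Differentiated human HepaRG cells in serum-free induction medium were exposed in duplicate for 48 h to eight half-log concentrations (top 100 uM) in 0.5% DMSO. LPL mRNA was quantified by TaqMan qRT-PCR, normalized to ACTB, GAPDH and POLR2A.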

Read-out in test [7]: MicroRNA 122 (MIR122), gene 406906
The experiment in a line: LTEA_HepaRG_MIR122: Life Technologies and Expression Analysis (LTEA) Assay for MicroRNA 122 (MIR122) using HepaRG (AID 2283516). Further: the transcript read is the microRNA miR-122. The gist of the method:
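HepaRG, 48 h exposure, 8-pt half-log from 100 uM, 0.5% DMSO; TaqMan qRT-PCR; bidirectional fit vs DMSO.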

Read-out in test [8]: matrix metalloproteinase-10 (MMP10), MMP10 (gene 4319)
Put plainly: LTEA_HepaRG_MMP10: Life Technologies and Expression Analysis (LTEA) Assay for matrix metalloproteinase-10 (MMP10) using HepaRG (AID 2283517). Summed up: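 HepaRG, collagen I, ~100,000 cells/well; serum-free induction medium; 48 h exposure, duplicate, 8-pt half-log to 100 uM, 0.5% DMSO. Readout: TaqMan qRT-PCR, normalized to ACTB/GAPDH/POLR2A; bidirectional fit vs DMSO.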

Read-out in test [9]: MYC, MYC (gene 4609)
The experiment in a line: LTEA_HepaRG_MYC: Life Technologies and Expression Analysis (LTEA) Assay for MYC using HepaRG (AID 2283518). Summed up:
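Differentiated HepaRG cells exposed 48 h in serum-free induction medium to 8 concentrations (top 100 uM, half-log steps; 0.5% DMSO), duplicate. MYC mRNA measured by Fluidigm qRT-PCR, normalized to ACTB, GAPDH, POLR2A; bidirectional fit versus DMSO.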

Read-out in test [10]: matrix metalloproteinase-3 (MMP3), MMP3 (gene 4314)
Put plainly: LTEA_HepaRG_MMP3: Life Technologies and Expression Analysis (LTEA) Assay for matrix metalloproteinase-3 (MMP3) using HepaRG (AID 2283519). Summed up: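 Differentiated human HepaRG cells, plated 48 h on collagen I, were exposed in duplicate for 48 h in serum-free induction medium to eight half-log concentrations up to 100 uM in 0.5% DMSO. MMP3 mRNA was quantified by TaqMan qRT-PCR, normalised to ACTB, GAPDH and POLR2A.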

Read-out in test [11]: Paternally Expressed 10 (PEG10), PEG10 (gene 23089)
The experiment in a line: LTEA_HepaRG_PEG10: Life Technologies and Expression Analysis (LTEA) Assay for Paternally Expressed 10 (PEG10) using HepaRG (AID 2283520). Summed up:
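Chemicals tested on HepaRG cells for 48 h, highest concentration 100 uM. PEG10 expression assessed by qRT-PCR relative to DMSO control.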

Read-out in test [12]: Protein phosphatase 2A (PPP2R4), PTPA (gene 5524)
Put plainly: LTEA_HepaRG_PPP2R4: Life Technologies and Expression Analysis (LTEA) Assay for Protein phosphatase 2A (PPP2R4) using HepaRG (AID 2283522). Summed up:
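Gene-expression endpoint in HepaRG hepatic cells: 48 h treatment across eight half-log concentrations up to 100 uM in 0.5% DMSO. PPP2R4 mRNA by qRT-PCR, normalized to three endogenous control genes.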

Read-out in test [13]: Phosphatase and tensin (PTEN), PTEN (gene 5728)
Put plainly: LTEA_HepaRG_PTEN: Life Technologies and Expression Analysis (LTEA) Assay for Phosphatase and tensin (PTEN) using HepaRG (AID 2283523). Summed up: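 Differentiated human HepaRG cells, plated 48 h then switched to serum-free induction medium, were exposed in duplicate for 48 h to eight half-log concentrations up to 100 uM in 0.5% DMSO. PTEN mRNA measured by TaqMan qRT-PCR, normalized to ACTB/GAPDH/POLR2A, bidirectional fit versus DMSO.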

Read-out in test [14]: solute carrier (SLC22A1), SLC22A1 (gene 6580)
The experiment in a line: LTEA_HepaRG_SLC22A1: Life Technologies and Expression Analysis (LTEA) Assay for solute carrier (SLC22A1) using HepaRG (AID 2283524). The gist of the method:
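Human HepaRG cells were plated 48 h, switched to serum-free induction medium, then exposed in duplicate for 48 h to 8-point half-log series from 100 uM in 0.5% DMSO. SLC22A1 mRNA measured by qRT-PCR, normalized to ACTB/GAPDH/POLR2A, fitted bidirectionally versus DMSO.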

Read-out in test [15]: Pyruvate Dehydrogenase Kinase 4 (PDK4), PDK4 (gene 5166)
Put plainly: LTEA_HepaRG_PDK4: Life Technologies and Expression Analysis (LTEA) Assay for Pyruvate Dehydrogenase Kinase 4 (PDK4) using HepaRG (AID 2283525). Summed up:
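Differentiated human HepaRG cells, pre-cultured 48 h, were exposed in duplicate for 48 h in serum-free induction medium to eight half-log concentrations up to 100 uM in 0.5% DMSO. PDK4 mRNA was quantified by qRT-PCR, normalized to ACTB, GAPDH and POLR2A, bidirectional fitting versus DMSO.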

Read-out in test [16]: NAD(P)H dehydrogenase [quinone] 1 (NQO1), NQO1 (gene 1728)
The experiment in a line: LTEA_HepaRG_NQO1: Life Technologies and Expression Analysis (LTEA) Assay for NAD(P)H dehydrogenase [quinone] 1 (NQO1) using HepaRG (AID 2283526). Summed up:
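Human HepaRG hepatic cells received chemicals for 48 h in serum-free induction medium with 0.5% DMSO, up to 100 uM. Expression was assessed by TaqMan qRT-PCR against housekeeping controls and fitted bidirectionally against DMSO.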

Read-out in test [17]: Nuclear factor erythroid 2-related factor 2 (Homo sapiens) (UniProt Q16236)
The experiment in a line: LTEA_HepaRG_NFE2L2: Life Technologies and Expression Analysis (LTEA) Assay for Nuclear factor erythroid 2-related factor 2 (NFE2L2) Transcription Factor using HepaRG (AID 2283527).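 On outcome: TaqMan qRT-PCR transcript level normalised to ACTB GAPDH and POLR2A housekeeping genes.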 The gist of the method: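 Differentiated human HepaRG cells in serum-free induction medium were exposed for 48 h to eight concentrations (top 100 uM, half-log dilutions, 0.5% DMSO), in duplicate. NFE2L2 mRNA was quantified by TaqMan qRT-PCR, normalized to ACTB, GAPDH and POLR2A, with bidirectional fitting versus DMSO.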

Read-out in test [18]: succinate dehydrogenase complex iron sulfur subunit B (SDHB), SDHB (gene 6390)
Put plainly: LTEA_HepaRG_SDHB: Life Technologies and Expression Analysis (LTEA) Assay for succinate dehydrogenase complex iron sulfur subunit B (SDHB) using HepaRG (AID 2283528). The gist of the method:
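Readout is SDHB transcript level by qRT-PCR, normalised to three housekeeping genes and fitted bidirectionally against 0.5% DMSO vehicle. Human HepaRG cells were treated for 48 h at up to 100 uM.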

Read-out in test [19]: Signal transducer and activator of transcription 3 (Homo sapiens) (UniProt P40763)
Put plainly: LTEA_HepaRG_STAT3: Life Technologies and Expression Analysis (LTEA) Assay for Signal transducer and activator of transcription (STAT3) using HepaRG (AID 2283529). The gist of the method:
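Differentiated human HepaRG cells in serum-free induction medium were exposed in duplicate for 48 h to eight half-log concentrations up to 100 uM in 0.5% DMSO. STAT3 mRNA was quantified by TaqMan qRT-PCR, normalized to ACTB, GAPDH and POLR2A, and fitted bidirectionally against DMSO.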

Active and inactive are the calls of the source. How the source made its calls: active means hit-call score of the fitted dose curve at least 0.9, where 1 is the maximum; inactive means score below 0.9.

Sequence of Signal transducer and activator of transcription 3 (Homo sapiens) (P40763 whole entry, looked up): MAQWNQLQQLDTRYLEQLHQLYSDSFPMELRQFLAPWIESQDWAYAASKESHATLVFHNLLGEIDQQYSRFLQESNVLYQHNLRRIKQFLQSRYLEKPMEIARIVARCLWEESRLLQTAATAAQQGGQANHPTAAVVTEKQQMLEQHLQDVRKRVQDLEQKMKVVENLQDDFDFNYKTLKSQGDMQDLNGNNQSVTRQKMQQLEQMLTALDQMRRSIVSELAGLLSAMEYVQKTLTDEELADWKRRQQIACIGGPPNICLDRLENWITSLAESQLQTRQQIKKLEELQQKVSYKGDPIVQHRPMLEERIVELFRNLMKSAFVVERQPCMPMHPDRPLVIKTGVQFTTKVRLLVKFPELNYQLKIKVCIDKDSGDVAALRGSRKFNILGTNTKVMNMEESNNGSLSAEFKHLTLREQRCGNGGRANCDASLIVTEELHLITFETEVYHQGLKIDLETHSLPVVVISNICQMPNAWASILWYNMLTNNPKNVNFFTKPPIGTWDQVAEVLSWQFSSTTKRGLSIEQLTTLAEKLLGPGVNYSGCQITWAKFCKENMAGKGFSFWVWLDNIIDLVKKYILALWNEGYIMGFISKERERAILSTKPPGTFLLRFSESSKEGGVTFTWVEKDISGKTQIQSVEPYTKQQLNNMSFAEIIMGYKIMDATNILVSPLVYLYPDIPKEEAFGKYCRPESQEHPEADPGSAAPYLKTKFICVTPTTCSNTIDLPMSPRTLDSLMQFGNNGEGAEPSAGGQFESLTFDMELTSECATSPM
Sequence of Nuclear factor erythroid 2-related factor 2 (Homo sapiens) (Q16236 whole entry, looked up): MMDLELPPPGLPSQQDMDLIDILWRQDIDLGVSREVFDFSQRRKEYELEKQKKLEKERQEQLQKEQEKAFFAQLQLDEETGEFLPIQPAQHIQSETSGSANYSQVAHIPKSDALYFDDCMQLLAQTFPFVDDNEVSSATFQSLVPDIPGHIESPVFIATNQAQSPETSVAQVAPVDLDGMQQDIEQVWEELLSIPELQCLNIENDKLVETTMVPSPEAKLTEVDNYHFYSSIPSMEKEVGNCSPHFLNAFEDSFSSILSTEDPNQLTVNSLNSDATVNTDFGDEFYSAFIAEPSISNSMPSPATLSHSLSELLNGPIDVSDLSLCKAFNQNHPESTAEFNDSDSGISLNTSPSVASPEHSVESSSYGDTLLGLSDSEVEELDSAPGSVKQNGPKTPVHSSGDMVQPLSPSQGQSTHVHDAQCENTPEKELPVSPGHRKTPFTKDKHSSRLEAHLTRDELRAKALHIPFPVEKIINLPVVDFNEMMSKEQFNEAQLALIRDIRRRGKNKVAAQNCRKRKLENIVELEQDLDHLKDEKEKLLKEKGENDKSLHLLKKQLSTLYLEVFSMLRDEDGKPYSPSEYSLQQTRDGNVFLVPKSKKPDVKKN

With `O=C(O)c1c(Cl)ccc2cc(Cl)cnc12`, the outcome in [1], in [2], in [3], in [4], in test [5] and in test [6] was inactive. The call in test [7], in test [8], in [9], in test [10], in test [11] and in test [12] was inactive. In addition, the result in test [13], in test [14], in test [15], in test [16], in test [17] and in [18] was inactive. The call in test [19] was inactive.
Turning to `CS(=O)(=O)c1ccc(C(=O)C2C(=O)CCCC2=O)c([N+](=O)[O-])c1`, the molecule was classed as inactive in test [1], in test [2], in test [3], in test [4], in test [5] and in test [6]. Besides, the molecule was classed as inactive in [7], in test [8], in test [9], in [10], in test [11] and in [12]. Besides, the call in test [13], in test [14], in [15], in test [16], in test [17] and in test [18] was inactive. In test [19], the outcome was inactive.
On to `COCC(C)N(C(=O)CCl)c1c(C)csc1C` (stereo not given), for which the outcome in test [1], in [2], in test [4], in test [5], in [6] and in test [7] was inactive. In addition, the outcome in test [8], in test [9], in test [10], in test [11], in [12] and in test [13] was inactive. Besides, the result in test [15], in test [16], in test [17], in test [18] and in [19] was inactive. The AC50 – broadly, the concentration at which the activity in the assay is half-maximal – in test [14] is 73.3 µM (active).
Take `CC(C)NC(=O)N1CC(=O)N(c2cc(Cl)cc(Cl)c2)C1=O`: the AC50 in [1] is 2.86 µM (active); in test [3], 20.3 µM (active); in [5] it was 10.2 µM (active); in test [6], 14.6 µM (active); in test [9], 13.2 µM (active); in test [14], 21.3 µM (active). Besides, the AC50 in test [15] was 12.7 µM (active); in test [17] it was 13.1 µM (active); in test [19], 5.78 µM (active). In addition, the molecule was called inactive in test [2], in test [4], in [7], in test [8], in test [10] and in test [11]. Moreover, the molecule was classed as inactive in test [12], in test [13], in test [16] and in [18].

These data come from PubChem BioAssay (EPA / NIEHS).
